{"source": "paper PMC8384837", "about": "“Expanding the binding specificity for RNA recognition by a PUF domain”", "assay_in_all_cases": "yeast three-hybrid, YBZ-1, SC-Leu-His + 0.5 mM 3-AT, 4 days", "conditions_in_all_cases": "tags: N-Gal4 AD-HA kept; label: inside an RPR1-promoter hybrid RNA with tandem MS2 sites; ssRNA", "key": {"PUM1 PUF domain R1-KTS": {"biological_target": "PUM1 PUF domain R1-KTS (Homo sapiens, UniProt Q14671 828-1176, S863K;R864T;Q867S)", "method_in_brief": "(§1)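 Matching RNA elements and Pumilio-1 PUF domain libraries, randomized at the three base-contacting residues of every repeat, were co-expressed from a centromeric plasmid in strain YBZ-1 (LexA–MS2 coat fusion, HIS3 reporter). The repeat regions were PCR-amplified and Illumina-sequenced from cells grown four days on SC-Leu (input) or SC-Leu-His + 0.5 mM 3-AT (selection). The interaction score is the log change in variant frequency from input to selection. It is computed in log2, with a pseudocount of 1 for absent variants.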"}, "PUM1 PUF domain R1-GYR": {"biological_target": "PUM1 PUF domain R1-GYR (Homo sapiens, UniProt Q14671 828-1176, S863G;R864Y;Q867R)", "sequence (Q14671 828-1176 S863G/R864Y/Q867R)": "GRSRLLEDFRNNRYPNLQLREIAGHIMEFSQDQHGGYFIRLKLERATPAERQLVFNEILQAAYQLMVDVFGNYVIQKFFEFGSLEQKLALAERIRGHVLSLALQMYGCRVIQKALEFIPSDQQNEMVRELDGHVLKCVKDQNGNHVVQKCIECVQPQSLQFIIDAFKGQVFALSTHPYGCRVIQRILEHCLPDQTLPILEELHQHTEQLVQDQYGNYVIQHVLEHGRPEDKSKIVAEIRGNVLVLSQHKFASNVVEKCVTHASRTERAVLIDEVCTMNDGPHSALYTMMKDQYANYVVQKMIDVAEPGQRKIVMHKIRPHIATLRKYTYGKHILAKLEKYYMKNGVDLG", "method_in_brief": "as §1"}, "PUM1 PUF domain R3-RAT": {"biological_target": "PUM1 PUF domain R3-RAT (Homo sapiens, UniProt Q14671 828-1176, C935R;R936A;Q939T)", "method_in_brief": "as §1"}, "PUM1 PUF domain R3-MRY": {"biological_target": "PUM1 PUF domain R3-MRY (Homo sapiens, UniProt Q14671 828-1176, C935M;Q939Y)", "sequence (Q14671 828-1176 C935M/Q939Y)": "as the sequence (Q14671 828-1176 S863G/R864Y/Q867R) above, with G36S, Y37R, R40Q, C108M, Q112Y counted along it", "method_in_brief": "as §1"}, "PUM1 PUF domain R3-RRA": {"biological_target": "PUM1 PUF domain R3-RRA (Homo sapiens, UniProt Q14671 828-1176, C935R;Q939A)", "sequence (Q14671 828-1176 C935R/Q939A)": "as the sequence (Q14671 828-1176 S863G/R864Y/Q867R) above, with G36S, Y37R, R40Q, C108R, Q112A counted along it", "method_in_brief": "as §1"}, "PUM1 PUF domain R5-DCR": {"biological_target": "PUM1 PUF domain R5-DCR (Homo sapiens, UniProt Q14671 828-1176, C1007D;R1008C;Q1011R)", "method_in_brief": "as §1"}, "PUM1 PUF domain R5-KLE": {"biological_target": "PUM1 PUF domain R5-KLE (Homo sapiens, UniProt Q14671 828-1176, C1007K;R1008L;Q1011E)", "method_in_brief": "as §1"}, "PUM1 PUF domain R5-RRH": {"biological_target": "PUM1 PUF domain R5-RRH (Homo sapiens, UniProt Q14671 828-1176, C1007R;Q1011H)", "sequence (Q14671 828-1176 C1007R/Q1011H)": "as the sequence (Q14671 828-1176 S863G/R864Y/Q867R) above, with G36S, Y37R, R40Q, C180R, Q184H counted along it", "method_in_brief": "as §1"}, "PUM1 PUF domain R4-APC": {"biological_target": "PUM1 PUF domain R4-APC (Homo sapiens, UniProt Q14671 828-1176, N971A;H972P;Q975C)", "sequence (Q14671 828-1176 N971A/H972P/Q975C)": "as the sequence (Q14671 828-1176 S863G/R864Y/Q867R) above, with G36S, Y37R, R40Q, N144A, H145P, Q148C counted along it", "method_in_brief": "as §1"}}}
{"sequence": "GGCUAGAACUAGUGGAUCCCCCGGCGCCCGGCGGCUCGAGCCCGGGUAAGUGUAAAUCGUCUGCAUGCCGCCGGGCGCCAUGCCUGCAGGUCGACUCUAGAAAACAUG", "values": [{"measurement": "binding signal", "setting": "PUM1 PUF domain R1-KTS", "result": "4.91 log2 enrichment (interaction score)"}, {"measurement": "binding signal", "setting": "PUM1 PUF domain R1-GYR", "result": "4.99 log2 enrichment (interaction score)"}]}
{"sequence": "GGCUAGAACUAGUGGAUCCCCCGGCGCCCGGCGGCUCGAGCCCGGGUAAGUGUAAUUAGUCUGCAUGCCGCCGGGCGCCAUGCCUGCAGGUCGACUCUAGAAAACAUG", "values": [{"measurement": "binding signal", "setting": "PUM1 PUF domain R3-RAT", "result": "3.26 log2 enrichment (interaction score)"}, {"measurement": "binding signal", "setting": "PUM1 PUF domain R3-MRY", "result": "1.32 log2 enrichment (interaction score)"}, {"measurement": "binding signal", "setting": "PUM1 PUF domain R3-RRA", "result": "3.19 log2 enrichment (interaction score)"}]}
{"sequence": "GGCUAGAACUAGUGGAUCCCCCGGCGCCCGGCGGCUCGAGCCCGGGUAAGUGUCAAUAGUCUGCAUGCCGCCGGGCGCCAUGCCUGCAGGUCGACUCUAGAAAACAUG", "values": [{"measurement": "binding signal", "setting": "PUM1 PUF domain R5-DCR", "result": "2.94 log2 enrichment (interaction score)"}, {"measurement": "binding signal", "setting": "PUM1 PUF domain R5-KLE", "result": "5.37 log2 enrichment (interaction score)"}, {"measurement": "binding signal", "setting": "PUM1 PUF domain R5-RRH", "result": "5.57 log2 enrichment (interaction score)"}]}
{"sequence": "GGCUAGAACUAGUGGAUCCCCCGGCGCCCGGCGGCUCGAGCCCGGGUAAGUGUAUAUAGUCUGCAUGCCGCCGGGCGCCAUGCCUGCAGGUCGACUCUAGAAAACAUG", "values": [{"measurement": "binding signal", "setting": "PUM1 PUF domain R4-APC", "result": "3.17 log2 enrichment (interaction score)"}]}
